Bioassay records: PubChem BioAssay, National Center for Advancing Translational Sciences (NCATS)
NS1 function inh – inhibitors of influenza NS1 protein function; 0.4% of 270,000 active; Potency, µM (titrated, usually from 46.1 µM), for the others: top-dose activity, positive = more growth; calls by dose curve; note: actives are rising curves; nearly all actives have a fitted effect of over 50% in size
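Recovery from NS1-induced slow growth read by OD600 in budding yeast switched to galactose assay medium (pH 6.0, -URA) at 1:100 dilution. Compound 23 nl per well; the matching strain lacking NS1 serves as control.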
Pf growth 48h – inhibits P. falciparum growth in the first generation, 48 h. P. falciparum luciferase growth in erythrocytes, 48 h. Potency, µM (doses to about 28.7 µM), without a hit: at the highest dose activity change, negative = inhibition, most hits filed as inhibitors. 5.9% of 310,000 active. AID 504832; note: % is set by controls: 0 for no effect and ±100 for the full control effect
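Read-out is firefly luciferase luminescence from an integrated reporter in P. falciparum, so falling signal marks reduced parasite growth. Infected erythrocytes were at 2% hematocrit and 0.1% parasitemia (final) in Albumax-supplemented RPMI 1640.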
SARS PLpro yeast – blocks SARS-CoV papain-like protease in a yeast assay | 0.19% of 330,000 active | Potency, µM (series often up to 32.9 µM), inactives show top-dose activity, positive = growth rescue, most hits filed as activators | S. cerevisiae expressing SARS-CoV PLpro, growth rescue | AID 485353; calls by dose curve; note: 0% is about no effect; nearly all actives have a fitted effect of over 55% in size
RE007 growth inh – less growth of the S. pombe RE007 Vpr strain; S. pombe RE007 Vpr strain, BacTiter-Glo ATP luminescence, 24 h; 0.21% of 360,000 active; AID 651644; Potency, µM (series often up to 92.2 µM), for the others: at the highest dose activity change, negative = less growth, most hits filed as inhibitors; active = well fitted falling curve with a large enough effect; inconclusive = small, poorly fitted or top-dose-only effect; inactive = no such curve, though single readings can be large or run the other way; note: % is set by controls: 0 for no effect and ±100 for the full control effect; nearly all actives have a fitted effect of over 50% in size
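Fission yeast strain RE007, carrying one chromosomally integrated HIV-1 vpr copy, was seeded at OD 0.01 in PMG+AL medium with 23 nL pinned compound. After 24 h at 30 °C and 99% humidity, viability was read by BacTiter-Glo luminescence.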
Pf growth 96h – P. falciparum growth inhibition at 96 hours | 6.9% of 320,000 active | P. falciparum luciferase reporter growth, 96 h | Potency, µM (titrated, usually from 28.7 µM), for the others: top-dose activity change, negative = inhibition, hits mostly inhibitors | AID 504834; note: % is set by controls: 0 for no effect and ±100 for the full control effect
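P. falciparum expressing integrated firefly luciferase grown in erythrocytes (2% hematocrit, 0.05% parasitemia final) with compounds for 96 hours at 37 C, 5% CO2. Growth inhibition read as loss of luminescence after adding luciferase detection reagent.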
An asterisk follows results filed as active; ? = inconclusive; / = no result given; ! = not confirmed by another sample; [ ] = remark or other dose. This is a sample that favours compounds with a hit; in the whole collection about 9.5% have one here. Unless noted, calls come from the whole dose curve; as a rule, active = well fitted inhibition curve with a large enough effect; inconclusive = small, poorly fitted or top-dose-only effect, or another doubt; inactive = no such curve, though single readings can be large or run the other way. Potency is the fitted concentration of half-maximal effect.

SMILES	NS1 function inh	Pf growth 48h	SARS PLpro yeast	RE007 growth inh	Pf growth 96h
Cn1c(NCCCN2CCOCC2)nc2c1c(=O)n(Cc1ccc(Cl)cc1)c(=O)n2C	9%	?	1%	10%	2%[5.75 µM]
COc1ccc(/C=C/c2c(-c3ccc(OC)cc3)sc3ccc(N4CCOCC4)cc23)cc1	21%	?	-7%	13%	?
CCn1cc(C(=O)NCc2ccccc2OC)c(=O)c2cc(S(=O)(=O)N(C)C)ccc21	-13%	?	2%	-12%	10µM*
Cc1cccc(C)c1OCc1cc(C(=O)N2CCN(c3ccccc3)CC2C)no1 (stereo unspecified)	6%	6%	3%	1%	23%
COc1ccccc1N1CCN(Cc2cc(Br)c(O)c3ncccc23)CC1	-94%	/	?	-10%	?
CN1CCN(CCCN2c3ccccc3Sc3ccc(S(=O)(=O)N(C)C)cc32)CC1	/	13µM*	/	-6%[18.4 µM]	3.6µM*
O=C(CSc1nnc(-c2ccco2)n1-c1ccccc1)NCc1ccco1	21%	6%	1%	9%	44%
Cc1ccc(CSc2[nH]c(=O)ncc2C)cc1	-4%	17%	5%	5%	7%
O=C(NCC(=O)N1CCN(c2ccccc2)CC1)c1ccc(Cl)cc1	1%	-5%	1%	-6%	3%
NCc1cc2c3c(c1)CCCN3CCC2	-1%	-6%	-1%	-3%	7.4µM*
Cc1noc(C)c1CSCC(=O)Nc1cc(Cl)ccc1N1CCCCC1	/	?	-2%	-9%	6.6µM*
CC1CCC(C(=O)O)([C@H](Br)C(=O)O)CC1 (stereo partly specified)	5%	/	/	/	/
CCN1C(=O)/C(=C2\C=Cc3ccccc3N2CC)OC1=S	-40%	/	/	1%	/
CO/N=C/CC(=O)c1ccc([N+](=O)[O-])c(CS(=O)(=O)c2ccc(Cl)cc2)c1	?	15µM*	1%	/	?
COC(=O)/C=C/C(=O)N1CCN(c2ccccc2)CC1	-13%	-5%	-11%	-14%	?
O=C(Nc1ccccc1O)c1ccc(NS(=O)(=O)c2cccc3cccnc23)cc1	-15%	2.3µM*	-2%	-4%	?
O=C(Nc1ccc(S(=O)(=O)NCc2ccccc2)cc1)C1CCCCC1	7%	-13%	-4%	-10%	12µM*
CCS(=O)(=O)Nc1cccc(C(=C2CCCCC2)c2cnc[nH]2)c1	-8%	12µM*	/	-2%	?
O=C(OCC(=O)N1CCc2ccccc21)c1ccncc1	/	-16%	13%	38%	-27%
Oc1ccc(CNc2ccccc2F)c2cccnc12	-7%	1.5µM*	?	-12%	4.1µM*!
Cc1nc(-c2cc(-c3nc(-c4cc(C(F)(F)F)cc(C(F)(F)F)c4)no3)no2)cs1	-2%	24%	1%	13%	31%
Cc1ccc(N2C(=O)c3ccc(C(=O)N4CCN(Cc5ccccc5)CC4)cc3C2=O)cc1	-2%	4%	0%	-1%	12%
CC(C)c1ccc(NC2CCCN(C(=O)C3=NN(C)C(=O)CC3)C2)cc1 (stereo unspecified)	1%	?	?	0%	?
CCOc1ccc(-c2noc(CCC(=O)NC3CCCCC3)n2)cc1OC	41%	-17%	11%	-7%	2%
C/C=C/C(=O)N1CC2(CC(c3cccc(NC(=O)COc4ccc(Cl)cc4)c3)=NO2)C[C@@H]1C(N)=O (stereo partly specified)	-3%	13µM*	2%	-8%	5.2µM*
SMILES	NS1 function inh	Pf growth 48h	SARS PLpro yeast	RE007 growth inh	Pf growth 96h
N=c1c(C(=O)NC2CCCCC2)cc2c(=O)n3ccccc3nc2n1Cc1ccc(F)cc1	22%	2.1µM*	0%	-5%	?
CC1CCCCN1S(=O)(=O)c1ccc(C(=O)N2CCOCC2)cc1 (stereo unspecified)	22%	-9%	3%	-6%	-17%
NS(=O)(=O)c1ccc(N=Cc2c(O)n(-c3nccs3)c(=O)c3ccccc23)cc1	-1%	4.7µM*	1%	2%	?
CCOc1ccc(NC(=S)NC23CC4CC(CC(C4)C2)C3)cc1	9%	10µM*	-4%	-10%	21%
CC1(C(=O)N/N=C/c2ccc([N+](=O)[O-])o2)CC1(Br)Br (stereo unspecified)	-30%	?	0%	-13%	10µM*
C/C(=N\NC(=O)c1cccc(N/N=C(\C)c2ccncc2)c1)c1ccncc1	/	?	1%	-6%	8.3µM*
COC(=O)c1c(NC(=O)CN2CCN(Cc3ccc4c(c3)OCO4)CC2)sc(C)c1C	-54%	-14%	-1%	-6%[3.69 µM]	-17%
O=C(CCCn1c(SCC(=O)NC2CCCC2)nc2ccccc2c1=O)NCC1CCCO1 (stereo unspecified)	-19%	/	/	/	/
COc1cc([N+](=O)[O-])ccc1NC(=O)CSc1nc2ccccc2n1-c1ccccc1	-25%	8.3µM*	8%	/	10µM*
CC(C)(C)COS(=O)OCC(C)(C)C	8%	/	/	/	/
CSc1ccc(S(=O)(=O)N2CCC(C(=O)NCc3ccco3)CC2)cc1	10%	1.7µM*	16%	9%	?
N/C(=N\OC(=O)C(c1ccccc1)c1ccccc1)c1ccccn1	-9%	13µM*	-10%	2%	15%
CC1(C)CC(NC(=O)c2ccccn2)CC(C)(C)N1O	5%	20%	1%	-1%	7%
Cc1ccc2cc(CN(Cc3nnnn3Cc3ccco3)CC3CCCO3)c(=O)[nH]c2c1C (stereo unspecified)	-7%	?	-1%	9%	-26%
O=S(=O)(NC[C@@H]1CCC[C@H](CNS(=O)(=O)c2c(F)cccc2F)C1)c1ccc2c(c1)OCCO2	/	8.3µM*	3%	/	?
Cc1ccc(-c2nnc(Nc3ccc4c(c3)OCO4)c3ccccc23)cc1S(N)(=O)=O	17%	?	21%	-4%	2.9µM*
O=C(O)Cc1[nH]cnc1C(=O)O	4%	/	/	/	/
